# Compound activity (PubChem BioAssay)
# S2 tox: reduces viability in counter-screen for ATXN expression inhibitors | AID 651635 | actives 0.49% (n = 400,000) | S2 cells (HEK-293 line with an ATXN2-luciferase reporter) viability, CellTiter-Fluor protease fluorescence, 24 h | Potency, µM (titrated, usually from 56.7 µM), most hits filed as cytotoxic; note: nearly all actives have a fitted effect of over 40% in size
# TGFb inhibitor: inhibitors of TGF-b signaling; HepG2 CAGA-GFP TGF-b/SMAD3 reporter, GFP fluorescence, 18 h; TGF-beta stimulated, 500 pg/mL final; actives 1.2% (n = 410,000); Potency, µM (series often up to 46.1 µM), inactives show top-dose activity, negative = inhibition, actives largely listed as inhibitors; AID 588855; note: % is set by controls: 0 for no effect and ±100 for the full control effect; nearly all actives have a fitted effect of over 65% in size
#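 Per well, imaged GFP fluorescence of HEPG2 CAGA-GFP cells gives the signal; cells get compound, then TGF-beta (500 pg/mL final), 18 h at 37 degrees C; %Activity versus -TGF-beta and +DMSO controls.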
# HepG2 tox: counter-screen for TGF-b inhibitors: cytotoxicity in HepG2 cells; HepG2 CAGA-GFP viability, ATP luminescence, 18 h; Potency, µM (series often up to 46.1 µM), without a hit: at the highest dose activity change, negative = cytotoxicity, actives largely listed as cytotoxic; actives 0.76% (n = 410,000); AID 588856
#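 CellTiter-Glo luminescence gave cytotoxicity after 18 hours at 37 degrees C. The cells were HepG2 CAGA-GFP in 1% FBS DMEM, stimulated with 500 pg/mL TGF-beta after compound addition. %Activity was normalised to no-cell wells (complete cell-killing) and DMSO (no toxicity), and curves were fitted and classified.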
# ATXN2 expr inh: ATXN2 expression inhibition | HEK-293 ATXN2-luciferase reporter, luminescence, 24 h | Potency, µM (highest dose often 57 µM), inactives show at the highest dose activity change, negative = inhibition, most hits filed as inhibitors | actives 0.72% (n = 360,000); note: % is set by controls: 0 for no effect and ±100 for the full control effect; nearly all actives have a fitted effect of over 55% in size
#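 ATXN2-luciferase reporter cells (luciferase flanked by upstream and downstream ATXN2 gene portions) were treated 24 h at 37 °C with compounds at up to 57 uM. SteadyGlo luminescence gave expression; GF-AFC fluorescence gave viability.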
# TDP1 cell CPT: DT40-hTDP1 cell growth loss with CPT | chicken DT40 Tdp1-/-;hTDP1 cells + 20 nM CPT, ATP luminescence, 48 h | Potency, µM (top dose mostly 46.2 µM), for the others: at the highest dose activity change, negative = growth inhibition, most hits filed as inhibitors | actives 12% (n = 420,000) | AID 686979; note: % is set by controls: 0 for no effect and ±100 for the full control effect; nearly all actives have a fitted effect of over 55% in size
#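 Chicken DT40 Tdp1-/- cells complemented with human TDP1, 400 cells/well, exposed to compounds plus 20 nM camptothecin for at least 48 h at 37 C; viability read as ATP content by CellTiter-Glo luminescence.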
# TDP1 cell noCPT: qHTS for Inhibitors of human tyrosyl-DNA phosphodiesterase 1 (TDP1): qHTS in cells in absence of CPT; DT40 Tdp1-/- hTDP1 cells, no CPT, ATP luminescence, 48 h; Potency, µM (top dose mostly 46.2 µM), without a hit: at the highest dose activity change, negative = growth inhibition, actives largely listed as inhibitors; actives 15% (n = 420,000); note: % is set by controls: 0 for no effect and ±100 for the full control effect; nearly all actives have a fitted effect of over 55% in size
#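 Cells were dispensed at 400 per well, compounds added by pin tool, plates incubated ≥48 hr at 37 °C, then CellTiter-Glo added for 30 min at room temperature before luminescence reading. Line: DT40 Tdp1-/- complemented with hTDP1; camptothecin omitted.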
# Starred values were filed as active, the others as inactive; i = inactive; ? = inconclusive; . = no result given; ! = not confirmed by another sample; [ ] = another dose, or the depositor's remark. In the library only some 17% were active in any assay of this set; here they are far more common. Calls come from the whole dose curve; as a rule, active = well fitted curve in the direction sought with a large enough effect; inconclusive = small, poorly fitted or top-dose-only effect, or another doubt; inactive = no such curve, though single readings can be large; an effect the other way counts as inactive or inconclusive. Potency is the fitted concentration of half-maximal effect.
SMILES,S2 tox,TGFb inhibitor,HepG2 tox,ATXN2 expr inh,TDP1 cell CPT,TDP1 cell noCPT
O=C(NCCc1nnc2n1CCN(Cc1c(F)cccc1F)CC2)c1ccco1,i,.,.,.,-3%,-11%
CCOC(=O)[C@@H](NC(=O)/C=C/[C@H]1O[C@@H](n2ccc(=O)[nH]c2=O)[C@H](O)[C@@H]1O)C(C)C,i,1%,-2%,2%,4%,3%
O=C(Oc1cc(=O)n2ccccc2n1)c1ccccc1,i,5%,5%,-8%,-30%,?
COc1ccc(N2CCN(C(=O)CCC(=O)N3CC(C)Oc4ccccc43)CC2)cc1 (centres undefined),i,-12%,-35%,-13%,?,?
CCOc1ccc(-n2cc(-c3ccccc3)c3c(NCc4ccc(F)cc4)ncnc32)cc1,.,-4%,-22%,.,18µM*,12µM*
Cc1nc2ccccc2n1CCCOc1ccccc1,i,-8%,-15%,34%,?,23µM*
CC1CCN(S(=O)(=O)c2ccc3[nH]ccc3c2)CC1,.,6%,-1%,.,?,-25%
Cc1ccc(Cc2c(-c3ccccc3)nc3ccc(Br)cn23)cc1,i,?,-30%,-6%,?,?
O=C(COc1ccccc1Cl)N1CCN(c2ccc([N+](=O)[O-])c(N3CCOCC3)c2)CC1,i,?,-29%,-8%,?,16µM*
Cc1ccc(S(=O)(=O)C[C@@H]2OC[C@H](C(C)C)N2S(=O)(=O)c2ccc(C)cc2)cc1,.,.,.,.,18µM*,16µM*
COc1ccc(NC(=O)CCc2nc(-c3ccc(C)cc3)no2)c(OC)c1,?,0%,-9%,-29%,?,18µM*
CCOC(=O)c1ccc(CN(Cc2ccc(Br)cc2)S(=O)(=O)c2cccc(C(F)(F)F)c2)cc1,i,-3%,0%,4%,?,?
CC(C)c1ccc(NC(=S)Nc2ccc(OC(F)(F)F)cc2)cc1,i,-16%,-32%,5%,18µM*,23µM*
O=C(NC1CCCCC1)C(c1ccccc1)N(C(=O)c1cccs1)c1ccc2c(c1)OCO2 (centres undefined),i,5%,-4%,-17%,?,?
CSC1=NC2(CCCCC2)CC12C=CC(=O)C=C2,i,-2%,6%,-15%,-4%,3%
O=C(COC(=O)c1ccccc1Br)NCCC1=CCCCC1,i,-6%,8%,6%,2%,-8%
CCOc1ccc(CNC(=O)c2ccccc2NC(=O)C2=CSCCO2)cc1,?,7%,-9%,-11%,?,?
CCOC(=O)C1(Cc2cccc(OC)c2)CCCN(C(=O)c2cc(C)oc2C)C1 (centres undefined),?,-20%,-2%,8%,21µM*,13µM*
NS(=O)(=O)c1ccc(NC(=S)N2CCN(c3cccc(Cl)c3)CC2)cc1,i,?,7%,-5%,?,7.3µM*
Cc1ncc2c(c1CNC(=O)/C=C/c1cccs1)CCN(C(=O)C1CCCO1)C2 (centres undefined),i,.,.,.,-2%[9.04 µM],15%
Cc1ccccc1NC(=O)C(=O)N/N=C/c1cccc(Br)c1,i,?,-4%,-1%,1%,1%
Cc1ccc(N2CCN(C(=O)CCc3nc4ccccc4[nH]3)CC2)c(C)c1,i,?,-16%,?,18µM*,?
O=C(NC1CCCCC1)c1ccc2c(c1)sc1nc(-c3ccc(F)cc3)cn12,i,13%,-23%,11%,13µM*,15µM*
Cc1cc(N2CC(C)OC(C)C2)n2cc(-c3ccccc3)nc2n1 (centres undefined),i,-1%,-8%,4%,-23%,?
COc1cc2c(=O)c(C(=O)c3ccc(C)c(C)c3)cn(Cc3ccccc3)c2cc1OC,?,2%,-22%,-7%,15µM*,?
SMILES,S2 tox,TGFb inhibitor,HepG2 tox,ATXN2 expr inh,TDP1 cell CPT,TDP1 cell noCPT
COc1ccc(CC(=O)Nc2sc3c(c2C(=O)Nc2ccc(C)cc2)CCCCC3)cc1,.,-7%,-6%,.,?,16µM*
COC(=O)Cc1ccc(N(Cc2ccccc2F)S(=O)(=O)c2ccc(C)cc2)cc1,i,7%,-12%,-22%,21µM*,18µM*
Cc1ccc(C(=O)NCC(=O)OCc2cc(=O)n3ccsc3n2)cc1,i,-12%,2%,-1%,4%,-3%
CCc1nc(N=Nc2c(O)[nH]c3ccccc23)c2c3c(sc2n1)CCC3,?,13%,0%,.,13µM*,16µM*
CC(=O)Oc1c(-c2ccco2)oc2ccccc2c1=O,.,32%,-24%,-5%,-18%,-30%
CCOC(=O)NNc1ccc2nonc2c1[N+](=O)[O-],i,?,-86%,-33%,6.5µM*,2.9µM*
CCOC(=O)C1(Cc2cccc(F)c2)CCN(Cc2ccc(COC)o2)CC1,i,-31%,-8%,-30%,23µM*,21µM*
Cc1cccc(-c2ncc(CN3CCCC(CO)(Cc4ccccc4C)C3)cn2)c1 (centres undefined),i,?,-25%,-12%,23µM*,-25%
CCOC(=O)CC1=CCc2c1ccc(OC)c2OC,i,3%,-10%,38%,-8%,-26%
O=C(/C=C/c1ccc(F)cc1)NCCCN1CCN(CCCNC(=O)/C=C/c2ccc(F)cc2)CC1,i,-10%,12%,-9%,?,26µM*
CC(=O)Oc1cccc(C(=O)O)c1OC(C)=O,.,.,.,.,9%,-5%
O=C(NCCCN1CCOCC1)C(=O)N/N=C/c1c(Cl)cccc1Cl,i,-11%,-5%,-6%,0%,-4%
COc1ccc(S(=O)(=O)NCCc2csc3nc(-c4ccc(OC)c(OC)c4)nn23)cc1C,.,0%,-4%,.,?,16µM*
CCOC(=O)C1(CCc2ccccc2)CCN(Cc2ccc(O)cc2)CC1,i,?,-57%,-24%,16µM*,21µM*
CCC(=NCCc1c(C)[nH]c2ccc(OC(F)(F)F)cc12)C1=C(O)CC(c2ccccc2)CC1=O (centres undefined),?,?,-10%,-28%,4.6µM*,5.8µM*
